# Experimental data as given in the supplement of paper PMC3334620.
# Over roughly 33,000 sequences, “E-score (-0.5 to 0.5)” has its median near -0.016; the highest 2% begin near 0.32. The list comes from a sample in which the highest values are over-represented; it also holds similar and randomly drawn sequences.
# Molecular target: T1, Stp1 (UniProt B3LFK1)
# T1 sequence: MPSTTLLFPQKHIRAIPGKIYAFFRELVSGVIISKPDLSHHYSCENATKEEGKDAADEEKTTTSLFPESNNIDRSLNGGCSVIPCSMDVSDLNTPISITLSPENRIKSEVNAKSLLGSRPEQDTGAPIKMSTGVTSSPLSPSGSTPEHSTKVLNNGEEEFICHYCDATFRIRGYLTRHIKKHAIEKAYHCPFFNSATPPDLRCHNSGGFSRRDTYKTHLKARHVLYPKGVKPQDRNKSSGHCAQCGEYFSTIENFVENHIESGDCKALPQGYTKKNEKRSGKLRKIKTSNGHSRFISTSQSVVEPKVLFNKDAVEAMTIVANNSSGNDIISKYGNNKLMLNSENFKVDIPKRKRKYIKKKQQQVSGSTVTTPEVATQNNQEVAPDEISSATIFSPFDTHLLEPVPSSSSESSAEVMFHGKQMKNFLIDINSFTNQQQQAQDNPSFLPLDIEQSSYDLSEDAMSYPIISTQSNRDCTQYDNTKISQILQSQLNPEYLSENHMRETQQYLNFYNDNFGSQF
# Assay: PBM E-score (8-mer binding enrichment) (E-score (-0.5 to 0.5)); higher = stronger / more preferred TF binding
# Details: protein concentration: 200 nM; construct: GST-full length
# Description: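 Universal 'all 10-mer' protein binding microarrays (Agilent AMADID 015681) probed with GST-tagged S. cerevisiae TFs (full-length or DBD) made by in vitro transcription/translation (PURExpress), about 100-200 nM. Bound TF was detected with fluorescent anti-GST. Each ungapped 8-mer (which stands for itself and its reverse complement) is scored by the PBM enrichment score (E-score), a modified Wilcoxon-Mann-Whitney statistic from -0.5 to +0.5, computed with the Universal PBM Analysis Suite. Scale: above 0.35 generally sequence-specific binding.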
row,Sequence,PBM E-score
1,ACGGCGTC,0.472
2,GCCGCGAC,0.282
3,CCGCGGAG,0.0416
4,GATGCAGA,-0.0503
5,AAAGGAGG,-0.258
6,CAAGACCC,-0.272
7,AGGCAAAA,0.344
8,GAACAGGC,-0.0513
9,CAGAGGTA,0.062
10,CCGGCGGA,0.0459
11,CAGCTTGA,-0.0612
12,ACCGCGTA,0.051
13,CATGCCGA,0.188
14,GGGCCGTA,0.369
15,CGTGCCTC,0.398
16,CGATAATC,-0.128
17,AGTGCCGG,0.211
18,AGCCTTCA,0.108
19,ATCCGTGA,0.00902
20,ATTGTGCG,0.161
21,ACGCCTCG,0.381
22,AGGCTAAG,-0.0187
23,CCCGTAGC,-0.24
24,CTATGCTA,-0.0393
25,AGCTGCGA,-0.129

row,Sequence,PBM E-score
1,ACCCGAGA,-0.282
2,AGGCGACG,0.209
3,GGGCATAC,-0.00074
4,CTGCGCCC,-0.113
5,AACCTCTA,-0.104
6,GTGCCGGA,0.175
7,AACGGCGT,0.448
8,AGCGCGGC,0.402
9,AAACGCCC,0.231
10,CCGGCGAC,-0.167
11,ACAGTCGG,-0.0418
12,AGTATTGA,0.0696
13,GGCGCGAC,0.36
14,GTACGGTA,0.147
15,CTAGCCGA,-0.0941
16,CACAGCCC,-0.172
17,CTCACAAA,0.109
18,AAGGCAAG,0.0628
19,GAACGCCA,0.0737
20,CCCGCGCA,-0.0346
21,CCGGCGAG,0.0395
22,AGACGGGA,-0.12
23,CCCGTACC,0.191
24,AACGCACA,-0.0113
25,CTACCGCA,0.0499

row,Sequence,PBM E-score
1,ATTGCGCG,0.32
2,ACAGGGCG,0.351
3,CGCGGCTA,0.397
4,CCAGAACC,-0.154
5,GCCGTCGC,0.351
6,ATACGCCC,-0.157
7,ATGTGCCG,0.377
8,ACCGTGGA,0.0243
9,AGCCAAAG,-0.00729
10,CGCGGTGA,0.0941
11,AGGATATG,0.0335
12,ACACCGAA,0.0644
13,AGCAGGCT,-0.098
14,GGGCGTAA,-0.0217
15,ACGCGGCC,0.326
16,CAAAGCCC,-0.0858
17,ACTATACC,-0.017
18,AAAAGCCC,-0.145
19,CATTGCGC,0.0607
20,AGGGACAT,0.0229
21,AACGCCGG,0.0903
22,TCCTCTAA,-0.222
23,CGTTGCTC,0.0478
24,ACAACGAT,0.00545
25,GCCGTGAC,0.294

row,Sequence,PBM E-score
1,TAGCCGAA,0.00682
2,ACGCACGA,0.237
3,CACCGTTA,0.0959
4,CCATGGCA,0.0885
5,GCCGCGGC,0.474
6,TACTAGGA,-0.15
7,AACGGCAA,0.432
8,CCTGCCGC,0.226
9,GAAAAGCC,0.0718
10,CAATCCAA,0.0601
11,ATGCTGAC,-0.0531
12,GAACTCCA,-0.0707
13,GACGGCAC,0.453
14,GAATGCCA,0.134
15,TCTCAACA,0.0271
16,TCGTGCCA,0.177
17,CCCGCAGC,-0.123
18,AAGCGCGG,0.171
19,GGACAATA,0.0607
20,CCGTGCGA,0.415
21,AAAGGCTT,-0.0867
22,ATCCGTAG,0.112
23,AAGTCCGT,-0.0471
24,CCCTATCG,-0.196
25,ATCGGCAG,-0.00845

row,Sequence,PBM E-score
1,ATGCCGAG,0.31
2,ACCGCCGC,0.389
3,AAGCCGAA,0.116
4,AAAGCCAC,0.123
5,AGGGCGAG,-0.12
6,AGATGAGG,-0.192
7,CCCCGTGA,-0.14
8,AGTCCTTG,-0.0837
9,CCGTATCC,0.316
10,GACGCCCC,-0.00392
11,GAAGGTAC,-0.11
12,GACGGCAA,0.325
13,CCACGGCA,0.46
14,TTCGGCAA,0.088
15,GATGGCGC,0.145
16,ACGAGGAT,-0.102
17,AAGCGGCC,0.282
18,AAGCAGGG,-0.156
19,AGCCGCAG,0.258
20,CAGCTAAG,-0.153
21,TAGCGGCA,0.291
22,CATTGCCG,0.358
23,AAGCGCCG,0.465
24,ACCGTGCC,0.313
25,AAGCGCTG,-0.0462

row,Sequence,PBM E-score
1,GAACGGCC,0.233
2,ATAATGCG,-0.0164
3,GATACGGA,0.285
4,GGCCGCAA,0.131
5,TGCGCTAA,-0.0463
6,ACCGAAAT,0.0238
7,ATCTACAC,0.0776
8,AGGCGTTC,0.0316
9,AAAATGCT,0.164
10,GAGGCCGC,0.095
11,CTGCCTGA,-0.0731
12,GCCGTCCC,0.378
13,AAGGCAGG,-0.236
14,CCACTGGA,-0.241
15,ATGCACTC,-0.0521
16,ACGGCTTC,0.417
17,AGGGCACA,0.334
18,AAGTCTCG,-0.199
19,AGTACGGG,-0.156
20,GGGCGTCA,-0.037
21,ATCGCTGA,-0.0887
22,CGCCTCGA,0.205
23,GTTCAAAC,0.323
24,ATCCGTGC,0.41
25,CCCGGCAA,0.0207

row,Sequence,PBM E-score
1,ACTGGACG,-0.112
2,AGTCTCCC,-0.272
3,AAAAGGCC,0.174
4,GCTCTCGA,-0.144
5,AGACCAAT,-0.0691
6,AGGCAATC,0.114
7,TGGACAAA,-0.0269
8,GGCATCGA,0.327
9,TGCAGGCA,-0.105
10,ACACACGG,0.356
11,AAATGCAA,0.0071
12,ACAACGGC,0.308
13,ACCCGCAT,0.1
14,ATCGCCTG,-0.135
15,AAACCGGG,-0.195
16,CGCGTGCC,0.325
17,CCCTGGTC,-0.41
18,TCCCGTAA,-0.0808
19,AGCGGCCC,-0.00454
20,ACAGTCGA,-0.262
21,CCGTACGA,0.298
22,CGCCCGTA,-0.183
23,GCCGTAGA,0.427
24,CGATAGAC,0.00428
25,AACTGCCT,0.0172

row,Sequence,PBM E-score
1,CGGCGCAC,0.409
2,CTCGCCAC,-0.0166
3,GTAGCTGA,-0.154
4,CCGCCCTA,-0.041
5,CGTGCCCC,0.0449
6,CCCGCACC,-0.149
7,AATTCTGA,0.131
8,AACCGCCA,-0.153
9,GGGCCTGA,-0.296
10,CTTATGGA,-0.0787
11,AACCGTGC,0.26
12,CAGCGCGA,-0.0618
13,AGGCTCAA,0.0744
14,CACTCGGC,0.28
15,ACTGTGAA,0.0195
16,CGGACGGA,-0.0178
17,CCGTGGCA,0.357
18,GAATCGGC,0.268
19,GCAGCGGC,0.32
20,AGGCTATG,-0.196
21,CTGCGGCC,0.214
22,ATAAATGG,0.0779
23,AGCATGCG,0.016
24,GACGGCGA,0.4
25,AGGCATGA,-0.0157

row,Sequence,PBM E-score
1,AAATTAAG,-0.00684
2,CACAAGCA,-0.0847
3,AGCCGTAC,0.432
4,AAGTCTGG,-0.218
5,AACGGCGG,0.378
6,CGCGAGGA,-0.0281
7,GATGTGCC,0.185
8,AAACGCCA,0.345
9,CAAGCGGC,0.466
10,CACACGGC,0.471
11,ACCGGCGG,0.0942
12,AAGGCAAT,0.253
13,CAGCATCC,-0.252
14,ATGGAAAC,-0.0997
15,GTACGGCA,0.48
16,AGGCGAAC,0.145
17,GGGCTCTA,-0.0132
18,TTTATAAA,0.376
19,CGCCCCGC,0.221
